The source of these data is PubChem BioAssay AID1499 (Sanford-Burnham Center for Chemical Genomics, 2009).

Structures are written as SMILES. The campaign covered roughly 93,000 compounds. About 65 (0.07%) were called active. The sample holds actives, similar compounds and a random draw of the others, so the mix is not that of the screen.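 Rule for the calls: active = 10 µM primary screen giving 50% or more activity, confirmed by 40% or more on retest at that dose; inactive = the rest.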

Integrin beta-2 (Homo sapiens) + Integrin alpha-M (Homo sapiens), sequence (P05107 whole entry, looked up, other chains not shown): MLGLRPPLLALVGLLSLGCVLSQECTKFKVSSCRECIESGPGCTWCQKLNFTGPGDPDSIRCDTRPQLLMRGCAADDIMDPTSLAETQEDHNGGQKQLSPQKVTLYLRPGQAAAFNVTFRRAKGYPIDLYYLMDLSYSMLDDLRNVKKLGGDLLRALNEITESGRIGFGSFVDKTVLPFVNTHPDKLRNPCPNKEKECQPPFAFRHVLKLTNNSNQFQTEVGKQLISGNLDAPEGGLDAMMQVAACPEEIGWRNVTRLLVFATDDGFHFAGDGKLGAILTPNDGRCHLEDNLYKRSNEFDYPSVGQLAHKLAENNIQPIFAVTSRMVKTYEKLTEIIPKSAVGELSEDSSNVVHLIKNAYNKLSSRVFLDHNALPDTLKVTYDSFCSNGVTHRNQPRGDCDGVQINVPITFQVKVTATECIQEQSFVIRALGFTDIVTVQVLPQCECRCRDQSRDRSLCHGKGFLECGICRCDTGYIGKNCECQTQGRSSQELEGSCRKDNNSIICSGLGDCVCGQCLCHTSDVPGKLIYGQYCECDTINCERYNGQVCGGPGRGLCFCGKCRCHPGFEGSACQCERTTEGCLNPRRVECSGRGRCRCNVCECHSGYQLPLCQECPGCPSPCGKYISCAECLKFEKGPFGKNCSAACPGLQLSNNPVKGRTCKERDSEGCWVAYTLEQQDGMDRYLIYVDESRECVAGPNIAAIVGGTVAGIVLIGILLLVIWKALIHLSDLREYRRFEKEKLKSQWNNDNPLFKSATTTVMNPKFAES

The experiment concerns the target Integrin beta-2 (Homo sapiens) + Integrin alpha-M (Homo sapiens) (UniProt P05107+P11215). The experiment can be described thus: agonists of integrin CD11b/CD18-fibrinogen binding – K562 cells, luminescence, primary screen (AID 1499). Particulars: K562 CD11b/CD18 adhesion to fibrinogen, ATPlite luminescence; at 10 µM; stronger effect = higher value.
On to `CCc1c(C)sc(NC(=O)/C=C/c2ccc3c(c2)OCO3)c1C(=O)OC`, for which the activation is 9.1% (inactive).

As for `Cc1ccc(-c2nn(-c3ccccc3)cc2C(=O)Nc2cccc(S(=O)(=O)N3CCOCC3)c2)cc1`, the activation is -0.1% (inactive).

`O=C(NCC1CCCO1)/C(=C/c1ccc(Cl)cc1)NC(=O)c1ccccc1` (stereo not given): the activation is 0.2% (inactive).

Regarding `COc1cc2c3c(c1)/C(=C1/SC(=S)NC1=O)C(=O)N3C(C)(C)C=C2C`, the activation was -7.7% (inactive).

Take `CCOC(=O)NC(=O)CSc1nnc(SCCC(=O)O)s1`: the activation was -3.3% (inactive).

Take `COc1ccc(-c2csc(NC(=O)CCCc3cccs3)n2)cc1`: the activation is -1.8% (inactive).

For `CCCN1CNC(=S)N(CCc2ccccc2)C1`, the activation is 5.1% (inactive).

Take `Cc1ccc(-c2nnc(SCC(=O)N/N=C/c3cccs3)n2-c2ccc(C)cc2)cc1`: the activation is 9% (inactive).

Consider `CC(C)CNC(=O)COC(=O)c1ccccc1OCC(=O)Nc1ccc(Br)cc1`, for which the activation was 1% (inactive).

As to `Cc1cccc2cc(CN(Cc3cccs3)C(=S)NCc3ccco3)c(=O)[nH]c12`, the activation was 3.8% (inactive).

`Cc1ccc(/C=N/NC(=O)CNC(=O)COc2ccccc2)o1`: the activation was 6.3% (inactive).

Consider `OC(COCC1COc2ccccc2O1)CN1CCN(c2ccc(F)cc2)CC1` (stereo not given), for which the activation is 4.1% (inactive).

Turning to `N#CCOc1ccc(C2=NO[C@@H]3[C@@H]4C[C@@H]([C@H]5C(=O)N(c6ccc7c(c6)OCO7)C(=O)[C@@H]45)[C@H]23)cc1`, the activation was 0.6% (inactive).

Take `CC(=O)Nc1ccc(Nc2c([N+](=O)[O-])cc(S(C)(=O)=O)cc2[N+](=O)[O-])cc1`: the activation was -0.7% (inactive).

Turning to `C=CCSc1nc(Cc2ccc(Cl)cc2)nc2ccccc12`, the activation was 69.1% (active).

In the case of `Cc1nnc(SCC(=O)N2CCOCC2)[nH]c1=O`, the activation was -6.4% (inactive).

`CCOC(=O)c1cnc2ccc(F)cc2c1Nc1ccc2c(c1)OCCO2`: the activation was 4.3% (inactive).

For `Cc1ccc(-n2c(C)cc(C(=O)CSc3nnc4ccccn34)c2C)cc1`, the activation was -2.4% (inactive).

For the compound `Cc1ccc(S(=O)(=O)Nc2nc(C)cc(N/N=C/c3ccc(O)cc3)n2)cc1`, the activation is 13.5% (inactive).

With `Cc1c(C(=O)NCCN2C(=O)S/C(=C\c3cccs3)C2=O)cccc1[N+](=O)[O-]`, the activation is 23% (inactive).

Consider `Cc1cccc(CC(=O)N2CCN=C2SCc2ccc([N+](=O)[O-])cc2)c1`, for which the activation is 5.7% (inactive).

Take `COC(=O)c1ccc(NC(=O)CSc2nncc3ccc(OC)c(OC)c23)cc1`: the activation is 3% (inactive).

With `O=C(COC(=O)c1cc2c(s1)CCCC2)NCc1ccccc1Cl`, the activation is -0.1% (inactive).

Take `Cc1ccc(NC(=O)CN(C)Cc2ccc(F)cc2)c([N+](=O)[O-])c1`: the activation was -1% (inactive).

`CC(C)(C)c1ccc(C(=O)NCc2nnc(SCC(=O)N3CCCc4ccccc43)n2-c2ccccc2)cc1`: the activation is -4.7% (inactive).
